Screening results as filed in PubChem BioAssay.
PMP22 txn prim = PMP22 gene transcription modulation; AID 1508649; S16 Pmp22-F2sN Schwann cells, FLuc/NLuc coincidence luminescence, 24 h; hit rate 2% among 43,000; Potency, µM (top dose mostly 57.5 µM), without a hit: top-dose activity change, negative = inhibition, usual class: inhibitors; active = clear falling dose curves in both reporters; inconclusive = both reporters move, but less clearly or upward; inactive = either reporter flat; the % is the NLuc reporter signal; also: potency is read from the fitted curve at half-maximal effect; % is scaled to controls: 0 for no effect and ±100 for the full control effect
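Rat S16 Pmp22-F2sN cells, 500-1,000/well in phenol red-free DMEM + 10% FBS, compound-treated 24 h (37C, 5% CO2). Luminescence: FLuc read, Stop&Glo added, NLuc read.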
NTMT1 inh = NTMT1 methyltransferase inhibition; NTMT1 MTase-Glo SAH luminescence, purified enzyme; Potency, µM (titrated, usually from 114 µM), without a hit: at the top dose activity change, negative = inhibition, most hits filed as inhibitors; hit rate 2.5% among 59,000; AID 1645870;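 also: potency is read from the fitted curve at half-maximal effect; plate controls were DMSO vehicle for no effect and no enzyme for full effect; nearly all actives have a fitted effect of over 65% in size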
Target sequence (Q9BV86 whole entry, looked up): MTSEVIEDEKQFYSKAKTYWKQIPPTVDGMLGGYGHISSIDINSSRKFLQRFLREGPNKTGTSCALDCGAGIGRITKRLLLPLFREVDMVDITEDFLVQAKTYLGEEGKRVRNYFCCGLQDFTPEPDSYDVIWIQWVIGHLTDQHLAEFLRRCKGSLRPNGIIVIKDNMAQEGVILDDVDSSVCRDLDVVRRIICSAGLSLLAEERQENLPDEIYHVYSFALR
pS6 MEF inh = inhibitors of mTORC1 signaling in Tsc2-/- p53-/- MEF cells; hit rate 0.78% among 44,000; Potency, µM (top dose mostly 38.3 µM), for the others: top-dose activity change, negative = inhibition, most hits filed as inhibitors; Tsc2-/- p53-/- MEF, phospho-rpS6 immunofluorescence/PI, 24 h;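 also: potency is read from the fitted curve at half-maximal effect; plate controls were DMSO for no effect and rapamycin for full effect; nearly all actives have a fitted effect of over 50% in size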
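Readout is phospho-S6 Alexa 488 signal normalized to PI per well, reported as % active cells with thresholds set from rapamycin (7.5 nM) and DMSO controls. Cells: Tsc2-/-, p53-/- MEFs, 24 hrs compound at 37 C; PI cell number serves as viability.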
GALC G270D up = galactocerebrosidase G270D activity enhancement, cell-based | hit rate 0.1% among 45,000 | Potency, µM (series often up to 57.5 µM), hits mostly activators | P54803 | 145M-Twi-hGALC-G270D cells (Twitcher mouse brain line with human GALC G270D), HMU-beta-Gal fluorescence, 48 h; also: potency is read from the fitted curve at half-maximal effect; 0% is about no effect; nearly all actives have a fitted effect of over 65% in size
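Fluorogenic HMU-b-Gal hydrolysis (0.1 mM final, pH 5.2 citrate-phosphate with 1 mg/mL sodium taurocholate; carbonate stop buffer) measures mutant GALC activity after compound treatment of live 145M-Twi Twitcher brain cells stably carrying human GALC-G270D, with wild-type GALC line alongside; activation sought.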
SKOV3 invasion = blocks SKOV3ip1 adhesion and invasion in omental model | SKOV3ip1-GFP adhesion/invasion on 3D omental model, fluorescence | Potency, µM (series often up to 45.8 µM), for inactives: at the top dose activity change, negative = inhibition, hits mostly inhibitors | hit rate 0.1% among 46,000 | AID 1963576;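 also: potency is read from the fitted curve at half-maximal effect; plate controls were DMSO wells for no effect and tomatine positive control wells for full effect; nearly all actives have a fitted effect of over 65% in size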
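qHTS, 4-pt dose (0.36-46 umol/L); SKOV3ip1-GFP, 1,200 cells/well, no FBS; primary omental fibroblast/mesothelial co-culture 48 h pre-grown; 2 h RT + 16 h 37 C; PBS wash, 4% PFA; GFP count 488/509 nm.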
S16 viability = toxic to S16 Pmp22-F2sN Schwann cells | S16 Pmp22-F2sN Schwann cells (luciferase reporters placed in the Pmp22 gene) viability, CellTiter-Glo, 24 h | Potency, µM (top dose mostly 57.5 µM), for the others: at the highest dose activity change, negative = cytotoxicity, most hits filed as cytotoxic | hit rate 0.48% among 43,000; also: potency is read from the fitted curve at half-maximal effect; % is scaled to controls: 0 for no effect and ±100 for the full control effect; nearly all actives have a fitted effect of over 65% in size
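Luminescence from CellTiter-Glo, read by CCD camera after a 15 min room-temperature incubation, served as the viability signal. Reporter Schwann cells (S16 Pmp22-F2sN) had been treated with pin-transferred compounds for 24 h at 37C.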
CLK4 inh-1 = confirmation of human CLK4 kinase inhibitors, SAR round 2; shares compounds with NTMT1 inh; recombinant Clk4, Kinase-Glo ATP luminescence, 4.5 h; Potency, µM (doses to about 76.9 µM), for inactives: at the top dose activity, negative = inhibition, most hits filed as inhibitors; hit rate 90% among 90; AID 493204
CLK4 inh-2 = blocks human CLK4 kinase in radiometric assay | shares compounds with NTMT1 inh | Reaction Biology kinase assay, 10 uM ATP | Potency, µM, hits mostly inhibitors | hit rate 100% among 65; calls by dose curve
DYRK1A inh = inhibitors of human DYRK1A kinase | shares compounds with NTMT1 inh | Reaction Biology kinase assay, 10 uM ATP | Potency, µM, usual class: inhibitors | hit rate 90% among 65 | AID 504424;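 active = compounds that showed inhibition of Dyrk1a and received a fitted potency; inactive = compounds that showed no inhibition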
CLK2 inh = CLK2 kinase inhibition. shares compounds with NTMT1 inh. Potency, µM, usual class: inhibitors. Reaction Biology kinase assay, 10 uM ATP. hit rate 90% among 65. AID 504427;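 active = compound that inhibits Clk2 kinase in the dose series, with an IC50 potency reported; inactive = no inhibition seen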
CLK3 RBC = blocks human CLK3 kinase activity | shares compounds with NTMT1 inh | hit rate 40% among 65 | AID 504428 | Potency, µM, usual class: inhibitors | recombinant CLK3 kinase assay, 10 uM ATP;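 active = compounds that inhibited Clk3 enough in the ten-dose series to give a half-maximal potency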
DYRK1B RBC = DYRK1B kinase inhibition; shares compounds with NTMT1 inh; Recombinant Dyrk1b kinase assay, 10 uM ATP; Potency, µM, actives largely listed as inhibitors; hit rate 80% among 65;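 active = compounds whose dose response shows an inhibitor phenotype against the kinase Dyrk1b; inactive = compounds showing no inhibitor phenotype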
CLK1 RBC = CLK1 kinase inhibition | shares compounds with NTMT1 inh | recombinant Clk1 kinase assay, 10 uM ATP | Potency, µM, actives largely listed as inhibitors | hit rate 90% among 65 | AID 504430;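 active = compounds that block the splicing kinase Clk1 enough to give a fitted half-inhibition concentration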
NNMT counter = counter-screen for NTMT1 inhibitors: human NNMT inhibition; shares compounds with NTMT1 inh; NNMT MTase-Glo luminescence, SAH detection; Potency, µM (titrated, usually from 57.1 µM), without a hit: at the highest dose activity, negative = inhibition, actives largely listed as inhibitors; hit rate 10% among 120; AID 1645878
Target sequence (P40261 whole entry, looked up): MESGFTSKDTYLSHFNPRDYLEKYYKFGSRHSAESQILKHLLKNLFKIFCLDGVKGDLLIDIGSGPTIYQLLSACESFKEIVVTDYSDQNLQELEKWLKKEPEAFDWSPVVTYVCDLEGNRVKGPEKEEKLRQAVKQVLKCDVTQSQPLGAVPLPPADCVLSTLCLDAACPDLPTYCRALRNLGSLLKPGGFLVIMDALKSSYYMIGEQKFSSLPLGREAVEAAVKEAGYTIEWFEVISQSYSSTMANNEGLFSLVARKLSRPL
Active calls of the source: *; i = inactive; ? = inconclusive; · = not tested or not shown; ! = not active in a repeat; [ ] = dose if it differs, or a comment. A selection: hits, their analogues and other compounds. The true share with any hit is near 3.6%. Unless noted, calls follow the shape of the dose curve; as a rule, active = well fitted curve in the direction sought with a large enough effect; inconclusive = small, poorly fitted or top-dose-only effect, or another doubt; inactive = no such curve, though single readings can be large; an effect the other way counts as inactive or inconclusive.

SMILES	PMP22 txn prim	NTMT1 inh	pS6 MEF inh	GALC G270D up	SKOV3 invasion	S16 viability	NNMT counter	others
CC1=C(C(=O)Nc2cc3cn[nH]c3cc2F)C(c2ccc(C(F)(F)F)cc2)CC(=O)N1 (stereo not given)	·	6%[57.5 µM]	·	·	5%	·	·
COc1cc(OCc2cccc(-c3ccccc3)c2C)cc(OC)c1CN1CCCC[C@H]1C(=O)O	·	9%	·	·	·	·	·
Clc1ccc(Nc2nnc(Cc3ccncc3)c3ccccc23)cc1	·	89µM*!	·	i	-16%	·	?
Cc1ccsc1CN(C)c1ncnc2ccc(-c3ccc(COC(=O)N(C)C)o3)cc12	·	·	·	·	·	·	·	CLK4 inh-1=1.5µM*
COC(=O)C1=C(C)NC(C)=C(C(=O)O[C@@H]2CCCN(Cc3ccccc3)C2)[C@@H]1c1cccc([N+](=O)[O-])c1	·	?	·	i	·	·	3%
Cc1ccc(CNc2ncnc3ccc(-c4ccc(C(=O)O)o4)cc23)o1	·	·	·	·	·	·	·	CLK4 inh-1=0.073µM*;CLK4 inh-2=0.1*;DYRK1A inh=17µM*;CLK2 inh=1.4µM*;CLK3 RBC=i;DYRK1B RBC=4.9µM*;CLK1 RBC=1.6µM*
Cc1c(NC(=O)c2cc3c(s2)CCCC3)cccc1-c1cn(C)c(=O)c(Nc2ccc(C3C(=O)N(C)CCN3C)cc2)n1 (stereo not given)	·	0%	·	·	·	·	·
COc1cc2ncnc(Nc3ccc(F)c(Cl)c3)c2cc1NC(=O)/C=C/CN1CCCCC1	·	8.9µM*	·	·	·	·	?
CCOc1ccc(Nc2nc(-c3c(C)nc4ccccn34)cs2)cc1	·	-9%	·	·	12%	·	?
C/C=C/C=C/C=C/C(=O)O[C@@H]1C=C2COC(=O)[C@]2(O)[C@@]2(C)CCCC(C)(C)[C@H]12	·	-15%[29.8 µM]	·	·	·	·	-12%[28.6 µM]
Cc1csc(CNc2ncnc3ccc(-c4ccc(C(=O)O)o4)cc23)n1	·	-2%[57.5 µM]	·	·	·	·	·	CLK4 inh-1=0.37µM*;CLK4 inh-2=1*;DYRK1A inh=46µM*;CLK2 inh=9.5µM*;CLK3 RBC=i;DYRK1B RBC=13µM*;CLK1 RBC=16µM*
COc1cc2c(NC3CCN(C(C)C)CC3)nc(N3CCCN(c4ccccc4)CC3)nc2cc1OCCCN1CCCC1	·	·	·	·	·	·	-11%
